VDR inh – Inhibitors of the vitamin D receptor (VDR): qHTS | Vitamin D3 receptor (Homo sapiens), P11473 | VDR-SRC2-3 peptide fluorescence polarization, 2 h | Potency, µM, usual class: inhibitors | 0.93% of 400,000 active | AID 504847, 2011
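Measured by FP: displacement of SRC2-3 coactivator peptide from VDR by library compounds, following a two-hour ambient incubation.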
G9a block – qHTS Assay for Inhibitors of Histone Lysine Methyltransferase G9a; AID 504332, 2011; G9a H3K9 monomethylation, AlphaScreen, 2 h; 8.8% of 350,000 active; Potency, µM (series often up to 102 µM), usual class: inhibitors; further: nearly all actives have a fitted effect of over 75% in size
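AlphaScreen detection with an anti-monomethyl H3K9 antibody quantified product after a 2 h room-temperature reaction containing 500 nM biotinylated H3K9 peptide, 20 µM SAM and 20 nM enzyme, which had been preincubated 15 min with compound.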
JMJD2A Tudor inh – qHTS Assay for Inhibitors of JMJD2A-Tudor Domain; Lysine-specific demethylase 4A (Homo sapiens), O75164; AlphaScreen JMJD2A-Tudor / H3K4me3 peptide binding; Potency, µM (highest dose often 114 µM), most hits filed as inhibitors; 4.4% of 390,000 active; AID 504339, 2011; further: nearly all actives have a fitted effect of over 50% in size
PLK1 PBD block – qHTS for Inhibitors of PLK1-PDB (polo-like kinase 1 - polo-box domain): Primary Screen; Serine/threonine-protein kinase PLK1 (Homo sapiens), P53350; Plk1 PBD binding of FITC phosphopeptide, fluorescence polarization; Potency, µM, usual class: inhibitors; 2.8% of 360,000 active; AID 720504, 2013; further: series mostly up to about 57 µM; nearly all actives have a fitted effect of over 65% in size
Target sequence (P53350 whole entry, looked up, the tested form may be a part): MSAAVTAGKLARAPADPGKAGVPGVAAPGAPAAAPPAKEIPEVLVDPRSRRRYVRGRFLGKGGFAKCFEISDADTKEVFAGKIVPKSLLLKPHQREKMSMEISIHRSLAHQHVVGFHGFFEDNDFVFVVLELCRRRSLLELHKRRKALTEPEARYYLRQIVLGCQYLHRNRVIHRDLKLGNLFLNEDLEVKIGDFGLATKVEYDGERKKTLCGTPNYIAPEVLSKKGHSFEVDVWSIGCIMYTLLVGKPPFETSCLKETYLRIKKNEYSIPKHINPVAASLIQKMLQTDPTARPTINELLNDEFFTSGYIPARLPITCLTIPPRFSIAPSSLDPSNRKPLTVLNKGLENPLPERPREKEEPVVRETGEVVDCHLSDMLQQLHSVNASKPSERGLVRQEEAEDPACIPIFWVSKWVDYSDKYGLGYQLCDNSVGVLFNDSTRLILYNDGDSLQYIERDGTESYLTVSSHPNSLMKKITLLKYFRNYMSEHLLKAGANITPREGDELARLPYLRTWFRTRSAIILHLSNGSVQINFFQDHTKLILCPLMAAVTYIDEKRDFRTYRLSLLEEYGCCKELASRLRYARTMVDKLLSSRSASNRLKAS
HP1b chromo inh – HTS for Inhibitors of HP1-beta Chromodomain Interactions with Methylated Histone Tails; Chromobox protein homolog 1 (Homo sapiens), P83916; AlphaScreen HP1-beta / biotin-H3K9me3 peptide binding; Potency, µM (doses to about 114 µM), hits mostly inhibitors; 0.56% of 390,000 active; further: nearly all actives have a fitted effect of over 70% in size
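AlphaScreen: HP1-beta (50 nM) preformed 30 min with biotin-H3(1-18)K9me3 peptide (50 nM) in PBS pH 7.4, 0.01% Tween-20. Compound added for 30 min at RT, then streptavidin donor/nickel chelate acceptor beads (10 ug/mL) for 30 min.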
BAZ2B block – qHTS Assay for Inhibitors of BAZ2B | Bromodomain adjacent to zinc finger domain protein 2B (Homo sapiens), Q9UIF8 | AID 504333, 2011 | Potency, µM (top dose mostly 114 µM), most hits filed as inhibitors | 4.4% of 360,000 active | AlphaScreen BAZ2B-H3K14Ac peptide displacement; further: nearly all actives have a fitted effect of over 60% in size
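Multi-concentration screen (max 110 uM) measuring displacement of acetylated histone H3 peptide from BAZ2B by AlphaScreen, using 50 nM protein, 50 nM peptide and 10 ug/mL streptavidin donor plus Ni-chelate acceptor beads.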
Each line names hits and unclear results; the compound was inactive in the other large screens. A selection: hits, their analogues and other compounds. The true share with any hit is near 11%. The call rests on the fitted dose curve; in most records, active means well fitted curve in the direction sought with a large enough effect; inconclusive means small, poorly fitted or top-dose-only effect, or another doubt; inactive means no such curve, though single readings can be large; an effect the other way counts as inactive or inconclusive.

COc1cc2c(cc1NC(=S)Nc1cccc3ccccc13)oc1ccccc12	VDR inh inconclusive, G9a block inconclusive, JMJD2A Tudor inh inconclusive, HP1b chromo inh inconclusive, BAZ2B block 79µM
O=C1c2oc3ccccc3c(=O)c2C(c2cccc(O)c2)N1CCCN1CCOCC1 (stereo not drawn)	G9a block 89.1µM
Oc1c(C(c2cccs2)N2CCN(c3ccccc3)CC2)ccc2cccnc12 (stereo not drawn)	G9a block 1.26µM, BAZ2B block 39.8µM (no result: VDR inh, JMJD2A Tudor inh, PLK1 PBD block, HP1b chromo inh)
CCOc1ccc(NC(=O)CCn2c(-c3ccc(F)cc3)cc(C(C)=O)c2C)cc1	G9a block inconclusive (no result: PLK1 PBD block)
COc1cc(OC)cc(-c2nc(-c3ccccc3OC)no2)c1	JMJD2A Tudor inh inconclusive, PLK1 PBD block 27µM
O=C(O)c1ccc(Cn2cnc3scc(-c4ccccc4)c3c2=O)cc1	none
CC(=O)OCC(NC(=O)C(COCc1ccccc1)NC(=O)OC(C)(C)C)C1OC(n2cc(C)c(=O)[nH]c2=O)C(OC(C)=O)C1OC(C)=O (stereo not drawn)	none (no result: G9a block, PLK1 PBD block, BAZ2B block)
CN(C)S(=O)(=O)c1cccc(NC(=O)c2cncc(Br)c2)c1	none
CCN(CC)C(=O)C[n+]1ccc(C(N)=O)cc1	PLK1 PBD block 27µM
Cn1nc(C(C)(C)C)cc1C(=O)N1CCCCC1c1cc(C(=O)Nc2ccc(F)c(Cl)c2)no1 (stereo not drawn)	none (no result: VDR inh, G9a block, JMJD2A Tudor inh, HP1b chromo inh, BAZ2B block)
Cc1ccc(NC(=S)NCc2ccc(S(N)(=O)=O)cc2)cc1Cl	none
CCN(CC)c1ccc(NC(=O)COc2ccccc2C#N)cc1S(=O)(=O)Nc1ccc(OC)cc1	G9a block inconclusive, PLK1 PBD block inconclusive
COc1cc(C(Nc2ccc3c(c2)OCO3)C(=O)NC2CCCCC2)cc(OC)c1OC (stereo not drawn)	G9a block 2.82µM, JMJD2A Tudor inh inconclusive, BAZ2B block 39.8µM
CCCn1c(N)c(N(CCOC)C(=O)c2ccc(N3CCCC3=O)cc2)c(=O)[nH]c1=O	G9a block 56µM
O=C(NC1c2ccccc2-c2ccccc21)c1ccccc1	PLK1 PBD block 27µM
COc1ccc(C=C2SC(=S)NC2=O)cc1	VDR inh inconclusive (no result: G9a block, BAZ2B block)
COC(=O)c1ccccc1NC(=O)CNc1ccc(F)c(S(=O)(=O)N2CCOCC2)c1	none
Cc1c(Cc2ccc3c(c2)OCO3)sc(NC(=O)C(C)(C)C)c1C#N	none
Cc1ccc(CNC(=S)Nc2ccc(NS(=O)(=O)c3ccc(C)cc3)cc2)cc1	none
O=C(O)[C@@H]1CCCNC1	none (no result: JMJD2A Tudor inh, PLK1 PBD block, HP1b chromo inh, BAZ2B block)
Cc1cccc(Cn2c(C)c(C)c3cc(C(=O)NCCN4CCOCC4)ccc32)c1	G9a block 40µM, JMJD2A Tudor inh 50µM, BAZ2B block 56µM
O=C(CNC(=O)c1ccccc1)N[C@H](C(=O)Nc1cc(C(F)(F)F)ccc1Cl)c1ccccc1	none (no result: VDR inh, G9a block, PLK1 PBD block, HP1b chromo inh, BAZ2B block)
CCOC(=O)c1ccccc1NC(=O)c1ccc2c(SCC(=O)O)c3c(nc2c1)CCCC3	G9a block inconclusive, PLK1 PBD block inconclusive, BAZ2B block 50µM
COc1cccc(C(=O)C(=O)c2cccc(OC)c2OC)c1OC	none (no result: G9a block, BAZ2B block)
CCCOc1ccc(N2C(=O)CC(SCc3nc4ccccc4[nH]3)C2=O)cc1 (stereo not drawn)	VDR inh inconclusive, G9a block inconclusive
Clc1ccc(SCCCCn2ccnc2)cc1	G9a block inconclusive, JMJD2A Tudor inh 7.9µM, HP1b chromo inh inconclusive, BAZ2B block 50µM
Cc1cc(O)ccc1Nc1nc(-c2cccs2)cs1	G9a block 45µM, JMJD2A Tudor inh inconclusive, BAZ2B block inconclusive
CCCCN(CC)C(=O)c1nn(-c2ccc(OC)cc2)c(=O)c2c1c1ccccc1n2C	none (no result: PLK1 PBD block, BAZ2B block)
COc1ccc(N(C(C)C(=O)NC2CCCCCC2)S(C)(=O)=O)cc1 (stereo not drawn)	none
CCCCn1c(N)c(N(CCOC)C(=O)c2ccc(N(C)S(=O)(=O)c3ccc(C)cc3)cc2)c(=O)[nH]c1=O	G9a block inconclusive
Fc1ccccc1N1CCN(C(c2ccccn2)c2nnnn2C2CCCCC2)CC1 (stereo not drawn)	G9a block 14.1µM, BAZ2B block 79.4µM
O=C1c2ccccc2NC(c2ccc(Br)o2)N1O (stereo not drawn)	JMJD2A Tudor inh 79.4µM (no result: PLK1 PBD block)
O=C(NNC(=S)NC(=O)c1ccccc1[N+](=O)[O-])c1ccccc1[N+](=O)[O-]	G9a block inconclusive
COc1ccccc1N1CCN(c2nccc(C)n2)CC1	none
CCN(CC(=O)Nc1ccc(OC)cc1)C(=O)c1ccc2c(c1)NC(=O)CS2	G9a block 44.7µM
NC(=O)C1(N2CCCCC2)CCN(C(=O)CSc2nc3ccccc3s2)CC1	none
CCOc1ccc(OCCC(=O)OCC(=O)NNC(=O)c2ccccc2)cc1	G9a block inconclusive
O=C(O)Cn1ncc2ccccc2c1=O	none
O=C1CC(=C2c3ccccc3-c3ccccc32)C(=O)N1CCCCN1CCN(c2ccccc2)CC1	G9a block 7.9µM, JMJD2A Tudor inh inconclusive, BAZ2B block inconclusive
O=C(Nc1ccccc1)Nc1nnc(/C=C/c2ccccc2Cl)s1	none
COCCN(C(=S)Nc1ccc(OC)c(Cl)c1)C1CCN(C(C)C)CC1	G9a block inconclusive, PLK1 PBD block 13µM
Cc1cc(C)c(C)c(S(=O)(=O)Nc2cccc(S(=O)(=O)Nc3ccccc3C(=O)O)c2)c1C	PLK1 PBD block inconclusive (no result: G9a block, BAZ2B block)
CN1CCc2nc3ccccc3c(C(=O)OCC(=O)N(CCC#N)c3ccccc3)c2C1	G9a block 22.4µM, BAZ2B block inconclusive
COc1cc(SC)ccc1C(=O)N1CCN(c2ccc(O)cc2)CC1	G9a block 16µM, JMJD2A Tudor inh inconclusive, HP1b chromo inh inconclusive (no result: BAZ2B block)
O=C(O)c1cc(N/N=C/c2cccc3ccccc23)ccc1Cl	G9a block inconclusive
CCCN1CCN(C(=O)C2CCN(S(=O)(=O)c3ccc4c(c3)NC(=O)C(C)S4)CC2)CC1 (stereo not drawn)	none
